This is part of a sample that, as a whole, favours compounds with a hit. Of some 83,000 tested, about 20% had one in any assay.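 Assay: single dose, 48 h. Readout: percent growth (0 = no net growth; negative = cell death). Active: <10.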 A number with no mark means an inactive call. Calls of active or inactive are those of the source.
Assays:
Assay in all cases: NCI-60 one-dose screen, 48 h (100 = growth as untreated, 0 = no growth, -100 = all killed)
Conditions in all cases: 10 µM unless noted
BT-549 breast = test system: BT-549 breast
MDA-MB-435 melanoma = test system: MDA-MB-435 melanoma
SW-620 colon = test system: SW-620 colon
MCF7 breast = test system: MCF7 breast
HCT-116 colon = test system: HCT-116 colon
HCC-2998 colon = test system: HCC-2998 colon
KM12 colon = test system: KM12 colon

SMILES | growth (BT-549 breast) | growth (MDA-MB-435 melanoma) | growth (SW-620 colon) | growth (MCF7 breast) | growth (HCT-116 colon) | growth (HCC-2998 colon) | growth (KM12 colon)
CC(C)[C@H]1CC[C@H]2[C@@H](CC[C@H]3[C@](C)(CN)CCC[C@]23C)C1 | 99.4% | 1.77% (active) | -12.2% (active) | -55.8% (active) | 5.32% (active) | 29.3% | 36.7%
CSc1nnc(C2=CC(=O)c3ccccc3C2=O)n1-c1ccccc1 | 92.9% | 96.7% | 92.1% | 94.5% | 73.8% | 85% | 61.5%
CCCCOc1ccc(C(C)(C)c2ccc(OCCCC)cc2)cc1 | 106% | 117% | 112% | 104% | 95.8% | 105% | 120%
O=C1c2ccccc2-c2c1nc1ccccc1[n+]2[O-] | 98.2% | 110% | 97.5% | 95.8% | 98.5% | 104% | 101%
O=NC1CC=CCC1c1ccccc1 (stereo unspecified) | 105% | 112% | 105% | 108% | 95.6% | 104% | 112%
O=C(C=C=Nc1ccccc1)C(=O)N=C=Cc1ccccc1 | -7.61% (active) | 50.7% | -26.3% (active) | 25.9% | -36.3% (active) | 74.1% | 81.5%
CC/C(=C\c1ccc(N(C)C)cc1)c1ccncc1 | 65.8% | -6.41% (active) | 19.9% | 28.8% | 22.2% | 66.6% | 20.4%
O=C(/C=C/c1cccnc1)NCCCCC1CCCN(C(=O)c2ccccc2)C1 (stereo unspecified) | 73.7% | 7.35% (active) | 25.5% | 54.4% | 7.85% (active) | 46.6% | 43.9%
Cn1cc(-c2csc(-c3c[nH]c4ncccc34)n2)c2cc(F)cnc21 | 74.1% | 20% | 81.3% | 56.8% | 59.8% | 62.2% | 49.4%
O=C1CCCN1C1CCN(Cc2cc3ccccc3[nH]c2=O)c2ccccc21 (stereo unspecified) | 98.2% | 93.5% | 96.3% | 92.8% | 82.6% | 96.4% | 98.1%
CN(CC(=O)Nc1nc2ccccc2[nH]1)S(=O)(=O)c1ccc(Cl)cc1 | 99.2% | 91.2% | 67.5% | 40.9% | 72.8% | 91.3% | 105%
COc1ccc(-c2nnc(COc3ccc(NC(=O)Nc4cc(C(F)(F)F)cc(C(F)(F)F)c4)cc3F)o2)cc1 | 15.5% | 7.29% (active) | 13.6% | 1.51% (active) | 2.49% (active) | 11.5% | 0.401% (active)
CCOC(=O)C1=C(C)N2C(=NC3=C(CCC/C3=C\c3ccc(Cl)cc3)C2c2ccc(Cl)cc2)S1 (stereo unspecified) | -44.5% (active) | -14% (active) | -59.8% (active) | -43.7% (active) | -100% (active) | -100% (active) | -73.3% (active)
Cc1cc2c(cc1C)Nc1sc(NC(=O)CN3CCN(C)CC3)nc1C(=O)N2 | 109% | 111% | 116% | 97.5% | 101% | 101% | 102%
O=C(CCc1nnc(Cn2ccnc2)o1)c1nc2ccccc2[nH]1 | 114% | 111% | 109% | 106% | 106% | 108% | 111%
COc1ccc(-c2nc3sccn3c2-c2ccnc(S(C)(=O)=O)n2)cc1 | 122% | 82.7% | 91.1% | 46.2% | 79.6% | -55% (active) | 75%
CCCCCCCC/C=C\CCCCCCCCOc1ccccc1CC(=O)NCC[N+]1(C)CCCC1 | 94.5% | 71.2% | 78.9% | 82.6% | 74.7% | 74.8% | 51.8%

SMILES | growth (BT-549 breast) | growth (MDA-MB-435 melanoma) | growth (SW-620 colon) | growth (MCF7 breast) | growth (HCT-116 colon) | growth (HCC-2998 colon) | growth (KM12 colon)
Cc1cc(=O)n2n1-c1ccc(Cl)cc1NC(=O)C2 | 104% | 88.2% | 109% | 94.1% | 107% | 110% | 114%
O=C(NCCc1ccccc1)C1CCC(=O)N1Cc1ccc(Br)cc1 (stereo unspecified) | 107% | 110% | 97.5% | 102% | 77.9% | 108% | 106%
O=C1NC(=O)/C(=C\c2ccccc2)C2=C1CCCC2 | 35% | -76.3% (active) | -50.2% (active) | -49% (active) | 18.8% | 123% | 18%
Cc1ccc(NC(=O)Nc2ccc(-c3cccnc3)cc2N2CCC(CO)CC2)cc1 | 25.2% | 4.25% (active) | 20.3% | 9.77% (active) | 8.43% (active) | 14.1% | 20.1%
c1cnc2n[nH]c(Nc3ncnc4c3sc3ncccc34)c2c1 | 106% | 101% | 101% | 91.3% | 96.2% | 108% | 103%
Cc1cc([N+](=O)[O-])c(C)cc1C(=O)O | 92.5% | 102% | 108% | 97.6% | 102% | 109% | 102%
CN1C(=O)/C(=C/c2nc(-c3cccc(F)c3)n3ccccc23)c2ccccc21 | 90.9% | 93.6% | 84.6% | 44.3% | 44.5% | 99.4% | 94.1%
CN(C)c1nc(N)nc(Cn2c(-c3nonc3N)nc3ccccc32)n1 | 91.8% | 7.85% (active) | 52.4% | 66.5% | 71.5% | 82.7% | 55.4%
Cc1ccc(C(=O)Nc2ccc(Cl)cc2C(=O)NCc2ccccc2)cc1 | 103% | 2.07% (active) | 58.9% | 53.9% | 89.9% | 86.9% | 60.5%
O=C(CCc1nnc2sc(-c3ccc(Cl)cc3Cl)nn12)c1nc2ccccc2[nH]1 | -28.2% (active) | -39.7% (active) | -34.3% (active) | -40.7% (active) | -84.7% (active) | -90.3% (active) | -27% (active)
O=C1c2ccccc2C(=O)c2c1cccc2-n1nnc2ccccc21 | 113% | 121% | 105% | 112% | 86.5% | 83.4% | 110%
CCOC(=O)c1c(C)c(C(=O)OCC)n(C)c1C | 91.5% | 101% | 94.5% | 127% | 97.9% | 110% | 112%
CSc1ccc2c(c1)N(CCC1CCCCN1C)c1ccccc1S2 (stereo unspecified) | 67.9% | 42.6% | 75.6% | 5.18% (active) | 42.3% | 34.4% | 45%
COc1cc(/C=C/C(=O)Nc2cccnc2Nc2cc(OC)c(OC)c(OC)c2)cc(OC)c1OC | 96.7% | 96.6% | 99.1% | 87.9% | 88.6% | 97% | 103%
COC(=O)[C@]12CC[C@@H](C)[C@H](C)[C@@H]1C1=CC[C@@H]3[C@@]4(C)C[C@@H](OC(=O)c5ccco5)[C@H](O)[C@@](C)(CO)[C@@H]4[C@H](O)C[C@@]3(C)[C@]1(C)CC2 | -68.1% (active) | -86.7% (active) | -81.4% (active) | -73.7% (active) | -63.3% (active) | -89.1% (active) | -85.8% (active)
O=C(COC(=O)[C@H](C[Se][Se]C[C@H](NC(=O)c1ccc(Br)cc1F)C(=O)OCC(=O)c1ccc(F)cc1)NC(=O)c1ccc(Br)cc1F)c1ccc(F)cc1 | -93% (active) | -42.1% (active) | -95% (active) | -58.4% (active) | -72.4% (active) | -68.9% (active) | -99.1% (active)

Source: PubChem BioAssay (NCI)
